40 molecules from PubChem BioAssay (NCI) can be followed below.

Structures are written as SMILES. Where “and” joins values, the source holds several entries; their conditions need not be identical. Equal values may be shown once. About 79,000 compounds went through this panel and 15% of them were active in at least one assay; those are over-represented in the sample as a whole. Unmarked numbers belong to inactive results. Calls of active or inactive are those of the source. Cut-off read from the data, not from the text of the source: active = growth inhibition above about 70%; inactive = the rest.

This assay is described as follows: NCI Yeast Anticancer Drug Screen. Data for the cln2 rad14 strain (AID 165).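 Note: 0% = growth equal to vehicle treated cultures.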 The note with it: S. cerevisiae cln2 rad14 strain, stronger effect = higher value; at 50.0 µM unless noted. The procedure, abridged:
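Growth inhibition, relative to vehicle-treated controls, is the read-out. The test organism is a yeast strain with defined genetic alterations, cln2 rad14.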
For the molecule `COc1cc2c(cc1OC)C(=O)/C(=C/c1cc(OC)c(OC)c(OC)c1)C2`, the growth inhibition is -38.6%. In the case of `O=C1NN(C(=O)c2ccccc2)C(c2ccccc2[N+](=O)[O-])c2c1c1ccccc1n2C(=O)c1ccccc1` (stereo not given) it was -23.4%; in that of `O=C(O)C1C2CC=CCC21` (stereo not given), 8.85%. Then `Cc1cc(N(CCC#N)CCC#N)ccc1/C=C1/CN(N2C(=O)/C(=C/c3ccc(N(CCC#N)CCC#N)cc3C)N=C2c2ccccc2)C(c2ccccc2)=N1`, with 5.6%; and `N#CC(C(=O)CCC(=O)C(C#N)c1ccccc1)c1ccccc1` (stereo not given), with 5.9%; and `CCCC(C)C(C(=O)OCC)C(=O)OCC` (stereo not given), with 21.5% and -17.4%. For the molecule `NNc1nc(NCc2ccco2)c2[nH]cnc2n1`, the growth inhibition is 2.45%. Then `Cc1ccc(/C=C2\NC(=S)NC2=O)cc1`, with -21.4%; and `COc1ccc(-c2nnc(N)s2)cc1OC`, with -1.6%. With `Cc1c2noc1CCCCCCCCCCC2`, the growth inhibition is -4.15%. Then `O=C(Cc1ccccc1)N/N=C(/c1nc2ccc([N+](=O)[O-])cc2[nH]c1=O)C(O)c1ccccc1Cl` (stereo not given), with 2.2%. For the molecule `CC(C)N1C(=O)NC2C1NC(=O)N2C(C)C` (stereo not given) (tested in a mixture with another compound), the growth inhibition was 22.4%. For the molecule `Cn1cnc2nc(Cl)nc(N)c21`, the growth inhibition was -16.6%. For `COc1cccc2c(SC)c(C)[nH]c12`, the growth inhibition was -0.05%. Take `CCC(CC)C(O)C(C)C(C)O` (stereo not given): the growth inhibition is 4.8%.

As for `N#CC1(C(=O)c2ccccc2)C=Cc2ccccc2N1C(=O)c1ccccc1` (stereo not given), the growth inhibition was 12.4%. As for `Cc1[nH]c(N)nc(=S)c1CCCNc1ccccc1`, the growth inhibition was -9.15%. In the case of `CCCCCCCCCC(=O)N=C(C(N)=O)C(N)=O` it was 3.75%.

With `CCOC(=O)c1cnc2c(cnn2CC)c1NCC(C)C`, the growth inhibition was 3.15%.

With `O=C(O)c1ccccc1-c1ccccc1`, the growth inhibition was 4.3%.

On to `O=c1c2ccc(Cl)cc2nc2nc(-c3ccccc3)c3cc(Cl)ccc3n12`, for which the growth inhibition was 22.9%. In the case of `O=C(O)c1c(O)cc(=O)oc1-c1ccc(Cl)cc1` it was 4%. As for `CC(C)(C)SC(=S)SCC(=O)c1ccc(F)cc1`, the growth inhibition was -10.4%. In the case of `COc1ccc(C2=C(c3ccccc3)C(=O)C3(c4ccccc4)CC23c2ccc(OC)cc2)cc1` (stereo not given), the growth inhibition is 1.85%.

As for `Cc1nccn1C(/C(=N/O)c1ccccc1)c1ccccc1` (stereo not given), the growth inhibition is 13.7%. On to `CN(C)CC(O)(C(=O)c1ccccc1)c1ccccc1` (stereo not given), for which the growth inhibition is -25.2%. As to `N#CC1CCC[N-]C1.N#CC1CCC[N-]C1.[Cl][Pt+2][Cl]` (stereo not given), the growth inhibition is 21.1%. In the case of `CCCCCCCCCCCCCCCCCCOc1ccccn1`, the growth inhibition is 2.55%. `O=c1c2cc3c(=O)n4c(cc(-c5ccccc5)c5cc(Cl)ccc54)nc3cc2nc2cc(-c3ccccc3)c3cc(Cl)ccc3n12`: the growth inhibition is 14.2%. Then `COC(=O)CCC(C)C1CCC2(C)C3=C(C(=O)CC12C)C1(C)CCC(O)C(C)(C)C1=C(O)C3` (stereo not given), with 79.9% (active). Turning to `O=c1oc(=O)c2cc3c(=O)oc(=O)c3cc12`, the growth inhibition is -28%. In the case of `COc1cc2c(cc1OC)[C@H](c1cc(OC)c3c(c1)OCO3)[C@H]1C(=O)OCC1C2` (stereo not given in full) it was 4.85%; in that of `Nc1ccc(Cc2cc([N+](=O)[O-])cc([N+](=O)[O-])c2)cc1`, -42%. With `COC(=O)C(=O)C(C(=O)C=C(C)C)C(=O)C(=O)Nc1ccc(C)cc1C` (stereo not given), the growth inhibition was 11.2%. For the molecule `O=C(O)C1CC(=O)N(Cc2ccccc2)C1` (stereo not given), the growth inhibition is 6.45%. Then `CC(C)(C)c1ccncc1`, with -10.2%. Regarding `CCSC1C(O)C(CO)OC1n1cnc2c(=S)nc[nH]c21` (stereo not given), the growth inhibition was 2.6%.

As for `C1CSCCSS[C@@H]2CCCCC2SC1` (stereo not given in full), the growth inhibition is -11.9%. Then `Cc1cc(N)c(N)cc1C`, with 20.1%. Consider `O=C(O)C1Cc2c([nH]c3ccccc23)CN1` (stereo not given), for which the growth inhibition was 2.25%.
